Screens (PubChem)
Only some compounds are listed: those with a hit (about 7.3% of all), similar ones and a draw of the others.
ELG1 genotoxic: genotoxicity induction in ELG1-luciferase HEK293T cells; HEK293T ELG1-luciferase reporter, luminescence, 16 h; Potency, µM (series often up to 46 µM), usual class: activators; 1.3% of 330,000 active; AID 504466; further: nearly all actives have a fitted effect of over 60% in size
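Reporter readout depends on ELG1 protein level, which increases with genetic stress. After 16 hr compound exposure at 37 °C, luciferase activity was quantified using ONE-Glo.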
NPC1 promoter act: NPC1 promoter activation. Huh7 NPC1 promoter luciferase reporter, 24 h. Potency, µM (top dose mostly 9.22 µM), most hits filed as activators. 2.4% of 320,000 active. AID 485313; further: nearly all actives have a fitted effect of over 60% in size
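In 1536-well qHTS, Huh7 cells harboring an NPC1 promoter–luciferase construct received compound for 24 h; activation was quantified by luminescence following luciferase reagent addition.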
FLuc modulator: firefly luciferase modulation, counter-screen for miR-21 project | P08659 | purified FLuc, Km substrates, luminescence inhibition | Potency, µM (series often up to 57.5 µM), hits mostly inhibitors | 6.9% of 360,000 active | AID 588342; further: nearly all actives have a fitted effect of over 55% in size
Target sequence (P08659 whole entry, looked up): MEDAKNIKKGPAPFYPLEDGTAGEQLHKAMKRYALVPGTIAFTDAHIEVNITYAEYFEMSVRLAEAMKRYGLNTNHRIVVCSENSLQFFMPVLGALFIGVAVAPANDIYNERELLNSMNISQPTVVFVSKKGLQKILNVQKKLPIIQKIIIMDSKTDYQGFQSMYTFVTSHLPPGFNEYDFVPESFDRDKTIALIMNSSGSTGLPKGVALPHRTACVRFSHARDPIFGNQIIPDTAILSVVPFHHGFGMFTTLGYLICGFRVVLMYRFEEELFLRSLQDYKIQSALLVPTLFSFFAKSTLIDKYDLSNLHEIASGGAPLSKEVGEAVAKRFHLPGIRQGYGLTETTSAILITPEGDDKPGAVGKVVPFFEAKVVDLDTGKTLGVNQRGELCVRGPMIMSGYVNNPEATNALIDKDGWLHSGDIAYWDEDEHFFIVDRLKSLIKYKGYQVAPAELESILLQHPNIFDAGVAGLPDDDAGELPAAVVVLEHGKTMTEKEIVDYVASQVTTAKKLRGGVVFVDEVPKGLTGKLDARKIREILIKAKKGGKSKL
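Purified P. pyralis luciferase (10nM final) with 10uM D-luciferin and 10uM ATP (Km levels) in 50mM Tris acetate pH 7.5, 10mM Mg acetate, 0.01% Tween-20, 0.05% BSA; qHTS 6-point titration, ~60 µM downward; luminescence read.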
KinaseGlo FLuc: blocks Kinase-Glo luciferase, a counter-screen artifact | Q27757 | Kinase-Glo luciferase, ATP luminescence, 8 min | Potency, µM (series often up to 38.3 µM), actives largely listed as inhibitors | 0.28% of 200,000 active; further: nearly all actives have a fitted effect of over 60% in size
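Inhibition of Kinase-Glo luciferase light generation was assessed at 10 uM ATP in pH 7.2 imidazole buffer, with luminescence measured after eight minutes at ambient temperature.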
Rab9 prom act: activates the Rab9 promoter | Potency, µM (top dose mostly 9.22 µM), actives largely listed as activators | 2.8% of 320,000 active | Huh7 Rab9 promoter-luciferase reporter, luminescence, 24 h; further: nearly all actives have a fitted effect of over 60% in size
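Using Huh7 cells stably transfected with Rab9 promoter–luciferase, compounds were incubated 24 h at 37 °C, 5% CO2; luciferase luminescence was read 10 min after reagent addition.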
SMN2 splice enh: SMN2 splice variant enhancement; HEK293 SMN2-luciferase splicing reporter, luminescence, 30-36 h; 2.8% of 210,000 active; Potency, µM (top dose mostly 46.1 µM), actives largely listed as activators; further: nearly all actives have a fitted effect of over 55% in size
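qHTS luciferase splicing reporter: luminescence rises when SMN2 exon 7 is included in transfected HEK293 cells. Compound exposure lasted 30-36 h at 37C, with 4.5 mM final sodium butyrate as control, followed by a ONE-Glo read.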
Of the large screens only hits and unclear results are named; the others gave an inactive call. The call rests on the fitted dose curve; in most records, active means well fitted curve in the direction sought with a large enough effect; inconclusive means small, poorly fitted or top-dose-only effect, or another doubt; inactive means no such curve, though single readings can be large; an effect the other way counts as inactive or inconclusive.

COc1ccc(/C=N/N2C(=N)SCC2=O)cc1	ELG1 genotoxic inconclusive, NPC1 promoter act inconclusive, FLuc modulator 3.4µM (no result: KinaseGlo FLuc, SMN2 splice enh)
COc1ccccc1-c1noc(-c2ccccc2C(=O)NCC2CCCO2)n1 (stereo unspecified)	FLuc modulator 15.1µM (no result: KinaseGlo FLuc, SMN2 splice enh)
Cc1ccc2c(c1)COc1c3ccc(C(=O)N4CCOCC4)cc3nn1-2	ELG1 genotoxic 16.4µM, NPC1 promoter act 2.51µM, FLuc modulator 9.53µM, Rab9 prom act 1.58µM (no result: KinaseGlo FLuc, SMN2 splice enh)
COc1ccc(Nc2nc(-c3cccs3)cs2)cc1	ELG1 genotoxic 1.5µM, NPC1 promoter act 2.5µM, FLuc modulator 0.67µM, Rab9 prom act 2µM, SMN2 splice enh 10µM
COc1ccc(-c2csc(NC(=O)CC(C)C)n2)cc1	NPC1 promoter act inconclusive, FLuc modulator inconclusive, Rab9 prom act inconclusive
C=CCc1c(C)nc2ccc(C(=O)OCC)cc2c1Cl	FLuc modulator 21µM (no result: SMN2 splice enh)
O=C(c1ccco1)N1CCN(C(=O)c2cc(-c3ccccn3)nc3ccc(Cl)cc23)CC1	FLuc modulator 19µM
CCc1ccccc1NC(=O)c1ccc(CN2C(=O)CCn3nc(C)cc32)cc1	none (no result: ELG1 genotoxic, NPC1 promoter act, KinaseGlo FLuc, Rab9 prom act, SMN2 splice enh)
CCCCN1CCc2c([nH]c3ccc(C)cc23)C1=O	NPC1 promoter act 2.82µM, FLuc modulator 2.39µM, Rab9 prom act 3.55µM, SMN2 splice enh inconclusive
CC(=O)Nc1ccc(NC2=CC(=O)c3ccccc3C2=O)cc1	ELG1 genotoxic inconclusive, NPC1 promoter act inconclusive, FLuc modulator inconclusive, Rab9 prom act 2µM (no result: KinaseGlo FLuc, SMN2 splice enh)
COc1cc(C(C#N)N2N=C(c3ccccc3)CC2c2ccccc2)ccc1O (stereo unspecified)	ELG1 genotoxic inconclusive, FLuc modulator inconclusive
O=C(COC(=O)CCN1C(=O)/C(=C\C=C\c2ccccc2)SC1=S)Nc1cc(F)ccc1F	FLuc modulator 13.5µM
O=C(Nc1ccc(Cl)cn1)c1ccccc1F	FLuc modulator 4.26µM, SMN2 splice enh 15.8µM (no result: ELG1 genotoxic, NPC1 promoter act, Rab9 prom act)
COc1ccc(NC(=O)Nc2nnc(SCC(=O)Nc3cccc(C)c3C)s2)cc1	FLuc modulator 0.601µM (no result: ELG1 genotoxic, NPC1 promoter act, KinaseGlo FLuc, Rab9 prom act, SMN2 splice enh)
COc1ccc(OC)c(NC(=O)[C@H](CSCc2ccccc2)N2Cc3ccccc3C2=O)c1	none (no result: ELG1 genotoxic, NPC1 promoter act, KinaseGlo FLuc, Rab9 prom act)
Cc1ccccc1NC(=O)c1cnc2ccccn2c1=O	ELG1 genotoxic inconclusive, NPC1 promoter act inconclusive, FLuc modulator 0.76µM, KinaseGlo FLuc inconclusive, Rab9 prom act 0.79µM, SMN2 splice enh inconclusive
CCOC(=O)c1c(C)sc(-c2c(-c3ccc(OC)c(F)c3)[nH]c3c2c(=O)[nH]c(=O)n3C)c1O	none (no result: ELG1 genotoxic, NPC1 promoter act, KinaseGlo FLuc, Rab9 prom act, SMN2 splice enh)
Cc1c(C(=O)N(Cc2ccc(N(C)C)cc2)CC2CCCO2)oc2ccc(Cl)cc12 (stereo unspecified)	none (no result: ELG1 genotoxic, NPC1 promoter act, KinaseGlo FLuc, Rab9 prom act)
COc1ccc(C)cc1NC(=O)CCS(=O)(=O)c1cc2c3c(c1)CCN3C(=O)CC2	none (no result: ELG1 genotoxic, NPC1 promoter act, KinaseGlo FLuc, Rab9 prom act, SMN2 splice enh)
NC(=O)c1ccc(NC(=O)Nc2ccc3c(c2)OCO3)cc1	ELG1 genotoxic inconclusive, NPC1 promoter act inconclusive, FLuc modulator 24µM, Rab9 prom act inconclusive (no result: KinaseGlo FLuc, SMN2 splice enh)
CN(C)c1cccc(C(=O)Nc2ccc3nc4n(c(=O)c3c2)CCCCC4)c1	FLuc modulator 13µM
COc1ccccc1Nc1nc(NCc2ccco2)c2ccccc2n1	FLuc modulator 19µM (no result: KinaseGlo FLuc, SMN2 splice enh)
CCc1ccc(CNC(=O)c2ccc(Cn3c(=O)c4cccn4c4cccnc43)cc2)cc1	none (no result: ELG1 genotoxic, NPC1 promoter act, KinaseGlo FLuc, Rab9 prom act, SMN2 splice enh)
Cc1c(C(=O)O)nc(/C=C\C(=O)O)[nH]c1=O	none (no result: ELG1 genotoxic, NPC1 promoter act, FLuc modulator, Rab9 prom act)
Cc1cccc2c1cnn2C(=O)Nc1ccccc1Cl	ELG1 genotoxic inconclusive, NPC1 promoter act inconclusive, FLuc modulator 1.69µM, Rab9 prom act inconclusive (no result: KinaseGlo FLuc, SMN2 splice enh)
CCCn1cc(S(=O)(=O)c2cccc(Cl)c2)c(=O)c2cc(F)c(N3CCOCC3)cc21	none (no result: ELG1 genotoxic, NPC1 promoter act, KinaseGlo FLuc, Rab9 prom act, SMN2 splice enh)
O=C(c1cc(-c2ccccc2)nc2ccccc12)N1CCOCC1	FLuc modulator inconclusive
Cc1ccccc1N=Nc1ccc(O)c2ncccc12	ELG1 genotoxic 12µM
Nc1nn(-c2ccccc2)c(N)c1N=Nc1ccccc1F	ELG1 genotoxic inconclusive, NPC1 promoter act 0.562µM, FLuc modulator 0.953µM, Rab9 prom act 0.447µM, SMN2 splice enh 3.55µM
CCCCC/C=C\C/C=C\C/C=C\C/C=C\CCCCCC(=O)NCC(=O)O	none (no result: ELG1 genotoxic, NPC1 promoter act, FLuc modulator, Rab9 prom act)
O=C(O)[C@@H]1[C@@H](C(=O)NCc2ccncc2)[C@@H]2C=C[C@@H]1O2	none (no result: ELG1 genotoxic, NPC1 promoter act, FLuc modulator, Rab9 prom act)
CC(C)Oc1ccc(C(=O)Nc2nnc3n2CCS3)cc1	FLuc modulator 10.7µM (no result: ELG1 genotoxic, NPC1 promoter act, KinaseGlo FLuc, Rab9 prom act, SMN2 splice enh)
CCCCn1c(=O)nc2n(-c3ccc(Br)cc3)c3ccccc3cc-2c1=O	none (no result: ELG1 genotoxic, NPC1 promoter act, KinaseGlo FLuc, Rab9 prom act, SMN2 splice enh)
Cc1cc(C)cc(Nc2cc(C(=O)NC3CCC(C)CC3)c3ccccc3n2)c1 (stereo unspecified)	none (no result: ELG1 genotoxic, NPC1 promoter act, KinaseGlo FLuc, Rab9 prom act)
COc1ccc2oc(=O)c(-c3nc(C)cs3)cc2c1	ELG1 genotoxic inconclusive, NPC1 promoter act inconclusive, FLuc modulator inconclusive, KinaseGlo FLuc inconclusive, Rab9 prom act 2.8µM, SMN2 splice enh 14µM
COc1ccc(-n2cc(CN(C)CCO)c(-c3cccc(F)c3)n2)cc1	ELG1 genotoxic inconclusive, NPC1 promoter act 0.45µM, FLuc modulator 2.1µM, KinaseGlo FLuc inconclusive, Rab9 prom act 0.63µM (no result: SMN2 splice enh)
CC(C)CN1CCC(=O)N(CCSc2ccccc2)CC1	ELG1 genotoxic inconclusive, NPC1 promoter act 1.58µM, FLuc modulator 23.9µM, Rab9 prom act 1.58µM (no result: KinaseGlo FLuc, SMN2 splice enh)
COc1ccc(O)c(-c2cc(-c3ccc(F)cc3)n[nH]2)c1	ELG1 genotoxic inconclusive, NPC1 promoter act 4.47µM, FLuc modulator 15.1µM, Rab9 prom act inconclusive (no result: KinaseGlo FLuc, SMN2 splice enh)
Cc1nc2c(Cl)cc(Cl)cc2[nH]1	none
